This is a sample that favours compounds with a hit; in the whole collection about 1.2% have one here.
PI5P4K alpha inh – qHTS for Inhibitors of phosphatidylinositol 5-phosphate 4-kinase (PI5P4K). 1.2% of 330,000 active. PI5P4Kalpha enzyme, ADP-Glo luminescence, 60 min; stronger effect = lower value. max response, %. Phosphatidylinositol 5-phosphate 4-kinase type-2 alpha (Homo sapiens), P48426; active = max response of -50% or lower; inconclusive = between -30% and -50%; inactive = -30% or higher; also: value at the top dose of about 77 µM
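qHTS, 1536-well: enzyme/substrate mix, compound by pin tool, 5 microM ATP final; RT 60 min; ADP-Glo reagents 1 (45 min) then 2 (30 min); luminescence.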
PI4K2A block – qHTS for small molecular inhibitors of PI4K2A; Phosphatidylinositol 4-kinase type 2-alpha (Homo sapiens), Q9BTU6; purified PI4K2A, ADP-Glo luminescence, 1 h; stronger effect = lower value; activity change, negative = inhibition, % at 76.9 µM; 0.13% of 420,000 active; in the data active = activity change below about -50%; inconclusive = mostly about -30% to -49%
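In this quantitative HTS, ADP production by PI4K2A was quantified luminescently after 1 h at ambient temperature; 100 microM adenosine served as plate-quality control.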
KAT2A inh – qHTS Assay for Inhibitors of GCN5L2 | Potency, µM (top dose mostly 58.9 µM), actives largely listed as inhibitors | GCN5L2 HAT assay, ThioGlo1 CoA-SH fluorescence | 0.21% of 390,000 active
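Compounds, pin-transferred from DMSO stocks, meet 20nM GCN5L2 for 15 min before the reaction begins with H3(1-25) peptide (75uM) and acetyl-CoA (70uM). Thiol-reactive ThioGlo1 reports CoA release over 20 min at room temperature.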
Tb PGK inh – qHTS Assay to Find Inhibitors of Phosphoglycerate Kinase; Phosphoglycerate kinase, glycosomal (Trypanosoma brucei brucei), P07378; PGK/GAPDH coupled, Kinase-Glo luminescence, 60 min; Potency, µM (top dose mostly 57.5 µM), hits mostly inhibitors; 0.043% of 380,000 active; AID 602233, 2012; also: nearly all actives have a fitted effect of over 60% in size
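Luminescent ATP detection (Kinase-Glo Plus) follows a 60-minute room-temperature incubation, with wells lacking PGK as controls. Buffer: 100 mM TEA (pH 7.6), 5 mM MgCl2, 0.01% Tween-20. Coupling enzyme GAPDH (100 nM final) supplies unstable 1,3-BPG in-well.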
Pin1 inhibitor – qHTS Assay to Find Inhibitors of Pin1; 0.009% of 390,000 active; Pin1 FP peptide displacement, HiFluor488, 10 min; Potency, µM (series often up to 115 µM), hits mostly inhibitors; Peptidyl-prolyl cis-trans isomerase NIMA-interacting 1 (Homo sapiens), Q13526; active = well fitted inhibition curve with a large enough effect in the polarisation, with a control signal flat, not every such curve was filed as active; inconclusive = small, poorly fitted or top-dose-only effect, or effect the other way, or a change in a side signal; inactive = no such curve, though single readings can be large or run the other way; the % refers to the polarisation
GoLoco inh red – qHTS Assay for Inhibitors of RGS12 GoLoco Motif Activity (Red Fluorophore); AID 880, 2007; Guanine nucleotide-binding protein G(i) subunit alpha-1 (Homo sapiens), P63096; Gai1:RGS12 GoLoco peptide FP, rhodamine, 10 min; Potency, µM (top dose mostly 61.6 µM), hits mostly inhibitors; 0.44% of 230,000 active; active = well fitted inhibition curve with a large enough effect, not every such curve was filed as active; inactive = no such curve, though single readings can be large or run the other way; also: nearly all actives have a fitted effect of over 30% in size
Each line names hits and unclear results; the compound was inactive in the other large screens; ! = not confirmed by another sample. Unless noted, calls follow the shape of the dose curve; as a rule, active = well fitted curve in the direction sought with a large enough effect; inconclusive = small, poorly fitted or top-dose-only effect, or another doubt; inactive = no such curve, though single readings can be large; an effect the other way counts as inactive or inconclusive.

C#CCOCCOCCOCCNc1nc(N2CCN(C(=O)[C@H]([C@@H](C)CC)n3cc(CCC(=O)O)nn3)CC2)nc(N2CCN(C(=O)[C@H](CCCCN)n3cc(CCCC)nn3)CC2)n1	none (no result: KAT2A inh, GoLoco inh red)
C#CCOCCOCCOCCNc1nc(N2CCN(C(=O)[C@H]([C@@H](C)CC)n3cc(CCC(=O)O)nn3)CC2)nc(N2CCN(C(=O)[C@H](CCCCN)n3cc(CC(C)O)nn3)CC2)n1 (stereo partly specified)	PI5P4K alpha inh -70 (no result: KAT2A inh, GoLoco inh red)
CCOc1ccc2c(ccc(/C=C/c3cc(C)c4cccnc4c3O)[n+]2C)c1	PI5P4K alpha inh -84.7, PI4K2A block -58.4, Tb PGK inh inconclusive (no result: KAT2A inh, GoLoco inh red)
O=C(OCc1cn([C@@H]2CN(C(=O)c3cccs3)[C@@H](c3ccccc3)C[C@H]2O)nn1)c1ccccc1	none (no result: KAT2A inh, Pin1 inhibitor, GoLoco inh red)
CCc1cc(=O)oc2cc(C)c(CN3CCCC3)c(O)c12	PI4K2A block inconclusive, KAT2A inh inconclusive, Pin1 inhibitor inconclusive (no result: PI5P4K alpha inh, GoLoco inh red)
CC(C)C(NC(=O)c1ccc(F)cc1)C(=O)Nc1cccnc1 (stereo unspecified)	none
C#CCOCCOCCOCCNc1nc(N2CCN(C(=O)CCCCCCCCCCNC(=O)[C@H]([C@@H](C)CC)n3cc(CCCCCN)nn3)CC2)nc(N2CCN(C(=O)CCCCCCCCCCNC(=O)[C@H](CO)n3cc(CCCCCN)nn3)CC2)n1	PI5P4K alpha inh -50, Pin1 inhibitor inconclusive (no result: GoLoco inh red)
C[N+]12CCCCC1C(COC(=O)c1ccc3c(c1)OCO3)CCC2 (stereo unspecified)	none (no result: PI5P4K alpha inh)
O=C1C2C3C=CC(C3=C(c3ccccc3)c3ccccc3)C2C(=O)N1Cc1ccccc1 (stereo unspecified)	GoLoco inh red 14.1µM
Cc1nc2ccc(NC(=S)N3CCCC3)cc2nc1C	none
CCOC(=O)c1c(C)n(C)c2ccc(OC(=O)c3ccc([N+](=O)[O-])cc3)cc12	KAT2A inh 8.9µM
CCOC(=O)N1CCN(C(=O)C2CCN(S(=O)(=O)c3ccc(F)cc3)CC2)CC1	none
C=CCSC1=N/C(=C\C=C\c2ccco2)C(=O)S1	PI5P4K alpha inh -63.2, KAT2A inh inconclusive, Tb PGK inh inconclusive
O=C(COc1ccc(Cl)cc1Cl)Nc1ccccn1	PI4K2A block -75, Tb PGK inh inconclusive (no result: PI5P4K alpha inh)
COc1cc(/C=C2\C(=N)N3N=C(S(C)(=O)=O)SC3=NC2=O)ccc1OS(=O)(=O)c1ccccc1	none (no result: PI5P4K alpha inh, PI4K2A block, Tb PGK inh, Pin1 inhibitor, GoLoco inh red)
COC(=O)C1=C(N)c2c(F)cccc2C1(C#N)c1ccccc1 (stereo unspecified)	none
C#CCOCCOCCOCCNc1nc(N2CCN(C(=O)CCCCCCCCCCNC(=O)[C@H]([C@@H](C)CC)n3cc(CCCCN=C(N)N)nn3)CC2)nc(N2CCN(C(=O)CCCCCCCCCCNC(=O)[C@H](CCCCN)n3cc(C)nn3)CC2)n1	PI5P4K alpha inh -89, Pin1 inhibitor inconclusive (no result: GoLoco inh red)
COc1ccc(NS(=O)(=O)c2ccc3c(c2)[C@H]2C=CC[C@H]2[C@@H](c2ccc(C(=O)O)cc2)N3)cc1	PI5P4K alpha inh -65, KAT2A inh inconclusive, Tb PGK inh 28µM! (no result: Pin1 inhibitor, GoLoco inh red)
COc1cc(C)c(/C=C/C(C)=C/C=C/C(C)=C/C(=O)O)c(C)c1C	KAT2A inh 25µM (no result: Pin1 inhibitor)
COc1ccc(C(=O)CCC(=O)Nc2cc(Cl)c(O)c(Cl)c2)cc1	PI5P4K alpha inh -77 (no result: GoLoco inh red)
C#CCOCCOCCOCCNc1nc(N2CCN(C(=O)CCCCCCCCCCNC(=O)Cn3cc(CCCCCN)nn3)CC2)nc(N2CCN(C(=O)CCCCCCCCCCNC(=O)Cn3cc(CCCCCN)nn3)CC2)n1	PI5P4K alpha inh -64 (no result: GoLoco inh red)
O=C(O)c1ccccc1NS(=O)(=O)c1ccc(NN=Cc2cccc(Cl)c2)c([N+](=O)[O-])c1	PI5P4K alpha inh -66, KAT2A inh inconclusive, Tb PGK inh inconclusive (no result: Pin1 inhibitor, GoLoco inh red)
Cc1ccccc1S(=O)(=O)Cc1ccc(C(=O)NCc2ccco2)o1	none (no result: GoLoco inh red)
COc1cccc(-n2c(C)cc(/C=C3/C(=N)N4C(=NC3=O)SN=C4S(C)(=O)=O)c2C)c1	PI5P4K alpha inh -63.3, KAT2A inh inconclusive, Pin1 inhibitor inconclusive
O=C(NCCc1ccccn1)c1ccc2nc(Cc3ccccc3F)oc2c1	KAT2A inh inconclusive (no result: GoLoco inh red)
Cc1c(Cl)cccc1NS(=O)(=O)c1ccc2c(c1)C1C=CCC1C(c1ccc(C(=O)O)cc1)N2 (stereo unspecified)	PI5P4K alpha inh -102, KAT2A inh inconclusive, Tb PGK inh inconclusive, Pin1 inhibitor inconclusive
C=CS(=O)(=O)c1sc(Cl)c(N2CCOCC2)c1[N+](=O)[O-]	PI5P4K alpha inh -105, KAT2A inh inconclusive, Pin1 inhibitor inconclusive
NS(=O)(=O)c1ccc(N/N=C/c2ccccc2C(=O)O)c([N+](=O)[O-])c1	none

Screening results deposited in PubChem by National Center for Advancing Translational Sciences (NCATS).
